# Values joined by “and” are separate entries in the source; they are usually repeats but may differ in a detail not shown here. Identical values can stand only once. A number with no mark means an inactive call. Inconclusive results are not listed. Where a call stands in place of a potency, no number is given. Active and inactive are the calls of the source. Unless noted, calls come from the whole dose curve; as a rule, active = well fitted curve in the direction sought with a large enough effect; inconclusive = small, poorly fitted or top-dose-only effect, or another doubt; inactive = no such curve, though single readings can be large; an effect the other way counts as inactive or inconclusive.
# Key:
# [1] = biological target: Tyrosine-protein kinase Yes (Homo sapiens) (UniProt P07947); assay: qHTS for small molecule inhibitors of Yes1 kinase: Primary Screen (AID 686947); conditions: Yes1 kinase biochemical qHTS inhibition; series mostly up to 76.9 µM; note: nearly all actives have a fitted effect of over 60% in size; note: potency is the fitted concentration of half-maximal effect
# Chain of Tyrosine-protein kinase Yes (Homo sapiens) (P07947 whole entry, looked up): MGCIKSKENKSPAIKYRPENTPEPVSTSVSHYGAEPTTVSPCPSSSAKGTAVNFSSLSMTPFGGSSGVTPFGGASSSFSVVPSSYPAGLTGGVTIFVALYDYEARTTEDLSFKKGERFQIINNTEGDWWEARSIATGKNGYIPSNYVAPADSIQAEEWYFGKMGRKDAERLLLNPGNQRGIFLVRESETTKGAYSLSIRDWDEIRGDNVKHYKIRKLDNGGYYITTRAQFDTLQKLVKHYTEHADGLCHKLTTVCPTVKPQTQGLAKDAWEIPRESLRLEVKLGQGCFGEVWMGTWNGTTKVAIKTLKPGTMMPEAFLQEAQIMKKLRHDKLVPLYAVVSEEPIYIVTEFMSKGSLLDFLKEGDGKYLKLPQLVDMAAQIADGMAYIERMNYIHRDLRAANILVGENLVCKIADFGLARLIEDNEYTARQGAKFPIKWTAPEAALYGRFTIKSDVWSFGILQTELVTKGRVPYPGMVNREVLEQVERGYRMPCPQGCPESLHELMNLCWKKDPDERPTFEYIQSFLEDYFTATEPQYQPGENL
# Outline: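 ADP-Glo luminescence readout; final 4 nM Yes1, 0.1 mM ATP, 0.3 mg/mL poly(E4Y), Tris pH 7.5, MgCl2, DTT, Brij-35. 20 min compound preincubation, 60 min reaction at RT. Normalized to DMSO wells with and without enzyme.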
# [2] = qHTS for small molecule inhibitors of Yes1 kinase: Counter Assay (AID 686950); conditions: series mostly up to 76.9 µM;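 note: no kinase present so only ADP-Glo detection of a fixed ADP amount is tested; luminescence from ADP-Glo reporting ADP in a fixed ATP and ADP mixture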
# Outline: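 Luminescence read-out from ADP-Glo quantifies a fixed ADP amount (0.02 mM ADP with 0.08 mM ATP) after 60 min at room temperature; signal is normalized between DMSO wells with ATP/ADP and with 0.1 mM ATP alone.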
# [3] = qHTS assay for small molecule activators of the nuclear factor-kappa B (NF-kB) signaling pathway (AID 651749; active = well fitted activation curve with a large enough effect in the signal ratio; the % refers to the signal ratio); conditions: NF-kB-bla ME-180 cells, beta-lactamase FRET ratio, 16 h; active compounds read high
# Outline: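 Stably transfected ME-180 line; NF-kB response element upstream of beta-lactamase. Treatment: compound or DMSO, 16 hr. Detection: fluorescent FRET substrate.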
# [4] = qHTS assay for environmental chemicals that activate the Aryl hydrocarbon Receptor (AhR) signaling pathway (AID 651777); conditions: 1A2-DRE human hepatoma cells, luciferase, 24 h; active compounds read high; note: nearly all actives have a fitted effect of over 15% in size
# Outline: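 Concentration–response screening used 1,200 1A2-DRE cells per well, 24 hr compound exposure (37 C, 5% CO2), and One-Glo luminescence as the AhR-driven CYP1A2 reporter signal.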
# [5] = qHTS assay for small molecule disruptors of the mitochondrial membrane potential - 1 hr assay (AID 651754; calls by dose curve; note: nearly all actives have a fitted effect of over 35% in size); conditions: series mostly up to 92.2 µM
# Outline: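 Steps: seed HepG2 cells and let attach overnight; pin-transfer compound or vehicle; incubate 1 hr at 37C; add Mito-MPS dye for 30 min; read two-channel fluorescence for monomer and aggregate forms.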
# [6] = qHTS assay for small molecule disruptors of the mitochondrial membrane potential - 5 hr assay (AID 651755; calls by dose curve; note: nearly all actives have a fitted effect of over 40% in size); conditions: JC-1-type ratio dye; series mostly up to 92.2 µM
# Outline: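 HepG2, 2,000 cells/well, overnight attach; cpd or DMSO 5 hr, 37C/5% CO2; Mito-MPS 30 min 37C; fluor 490/535 + 540/590 nm.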
# [7] = qHTS assay to identify small molecules that stimulate interleukin-8 (IL-8) secretion (AID 651758; active = well fitted activation curve with a large enough effect in the signal ratio; the % refers to the signal ratio); conditions: HTRF ratio (665/615); series mostly up to 92.2 µM
# Outline: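 Secreted IL-8 measured by TR-FRET sandwich (cryptate and XL665 antibodies) from THP-1 cells exposed to compound overnight (16 hrs, 37 C).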
# [8] = biological target: Peroxisome proliferator-activated receptor alpha (Homo sapiens) (UniProt Q07869); assay: qHTS assay for small molecule agonists of the peroxisome proliferator-activated receptor alpha (PPARalpha) signaling pathway (AID 651778); conditions: PathHunter PPARalpha complementation, chemiluminescence, 6 h; active compounds read high
# Chain of Peroxisome proliferator-activated receptor alpha (Homo sapiens) (Q07869 whole entry, looked up): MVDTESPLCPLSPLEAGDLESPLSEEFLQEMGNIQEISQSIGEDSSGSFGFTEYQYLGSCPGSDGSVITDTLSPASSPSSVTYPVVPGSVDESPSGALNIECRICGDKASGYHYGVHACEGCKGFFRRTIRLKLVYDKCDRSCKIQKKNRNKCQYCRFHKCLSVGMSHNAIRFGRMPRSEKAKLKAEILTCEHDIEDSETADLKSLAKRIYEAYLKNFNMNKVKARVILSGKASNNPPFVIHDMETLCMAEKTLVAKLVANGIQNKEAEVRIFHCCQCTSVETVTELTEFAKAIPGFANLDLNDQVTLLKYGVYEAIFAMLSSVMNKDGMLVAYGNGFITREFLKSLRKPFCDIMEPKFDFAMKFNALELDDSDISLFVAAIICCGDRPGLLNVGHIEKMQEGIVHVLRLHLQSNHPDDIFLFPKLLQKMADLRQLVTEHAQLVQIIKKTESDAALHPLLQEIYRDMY
# Outline: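 Chemiluminescence from complemented enzyme reported PPARalpha activation in cells after 6 hr of compound treatment at 37 C. The detection reagent was incubated for 60 min at room temperature, and compounds were scored as agonists.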
# [9] = biological target: Nuclear receptor ROR-gamma (Homo sapiens) (UniProt P51449); assay: qHTS assay for small molecule antagonists of the retinoid-related orphan receptor gamma (ROR-gamma) signaling pathway (AID 651802); conditions: ROR-gamma antagonist cell reporter assay; series mostly up to 92.2 µM;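 note: CHO cells with doxycycline-induced ROR-gamma expression; luciferase reporter luminescence driven by ROR response element; nearly all actives have a fitted effect of over 60% in size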
# Chain of Nuclear receptor ROR-gamma (Homo sapiens) (P51449 whole entry, looked up): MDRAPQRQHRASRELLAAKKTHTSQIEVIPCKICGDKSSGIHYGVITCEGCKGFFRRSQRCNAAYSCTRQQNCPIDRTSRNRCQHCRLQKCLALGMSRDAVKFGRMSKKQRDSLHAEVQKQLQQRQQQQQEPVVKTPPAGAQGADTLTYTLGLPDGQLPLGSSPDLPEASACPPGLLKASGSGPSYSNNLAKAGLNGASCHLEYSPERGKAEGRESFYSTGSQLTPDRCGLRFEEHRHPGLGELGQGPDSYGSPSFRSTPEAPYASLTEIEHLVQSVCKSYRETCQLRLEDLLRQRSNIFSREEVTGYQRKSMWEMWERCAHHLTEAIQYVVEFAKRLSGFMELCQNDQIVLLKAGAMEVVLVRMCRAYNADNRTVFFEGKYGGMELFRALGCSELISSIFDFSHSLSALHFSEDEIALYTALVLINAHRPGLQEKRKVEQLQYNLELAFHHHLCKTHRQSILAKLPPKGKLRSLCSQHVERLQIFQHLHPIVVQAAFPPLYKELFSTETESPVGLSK
# Outline: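 Antagonism is scored as a fall in luminescence from a RORE-luciferase reporter in CHO cells expressing ROR under a TET-inducible promoter, measured 16hr after doxycycline induction in the presence of compound.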
# [10] = biological target: Tumor necrosis factor (Homo sapiens) (UniProt P01375); assay: qHTS assay to identify small molecules that stimulate Tumor Necrosis Factor-alpha (TNF-alpha) secretion (AID 651757; active = well fitted curve in the direction sought with a large enough effect in the signal ratio; the % refers to the signal ratio); conditions: Human cells, HTRF 665/615 ratio; series mostly up to 92.2 µM
# Chain of Tumor necrosis factor (Homo sapiens) (P01375 whole entry, looked up): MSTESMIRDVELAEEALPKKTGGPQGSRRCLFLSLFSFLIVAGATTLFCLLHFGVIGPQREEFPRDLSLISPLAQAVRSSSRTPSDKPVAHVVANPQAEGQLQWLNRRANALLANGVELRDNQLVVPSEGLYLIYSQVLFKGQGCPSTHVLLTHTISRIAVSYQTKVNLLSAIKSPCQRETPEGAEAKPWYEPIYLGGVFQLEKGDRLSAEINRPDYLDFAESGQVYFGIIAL
# Outline: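 Secreted TNF-alpha from compound-treated THP-1 cells (17 hrs, 37 C) was quantified with a homogeneous time-resolved fluorescence antibody assay.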
structure (smiles),measurement,setting,value
CN(C)c1ccc(Nc2nc(N)n(C(=O)c3c(F)cccc3F)n2)cc1,Potency,[1],772 nM (active)
same,outcome,[2],inactive
CCCS(=O)(=O)Nc1ccc(F)c(C(=O)c2c[nH]c3ncc(Cl)cc23)c1F,Potency,[1],173 nM (active)
same,outcome,[2],inactive
CC(C)(Sc1ccc(CCN(CCCCC2CCCCC2)C(=O)NC2CCCCC2)cc1)C(=O)O,activation,[3],7.6%
same,activation,[4],0.388%
same,outcome,[2],inactive
NS(=O)(=O)c1cc2c(cc1Cl)NC=NS2(=O)=O,activation,[3],-0.0978%
same,outcome,[5],inactive
same,outcome,[6],inactive
same,outcome,[7],inactive
same,activation,[4],-1.42%
same,max response,[8],-1.54%
same,outcome,[9],inactive
C[C@]12CCC(=O)C=C1CC[C@@H]1[C@@H]2[C@@H](O)C[C@@]2(C)[C@H]1CC[C@]2(O)C(=O)CO,activation,[3],-2.01%
same,activation,[4],-1.47%
same,max response,[8],-0.295%
same,Potency,[1],inactive
same,outcome,[2],inactive
CCCC(CCC)C(=O)O,activation,[3],0.312% and -3.31% and -0.945%
same,outcome,[10],inactive
same,outcome,[7],inactive
CCC(C)N(C)C(=O)c1cc2ccccc2c(-c2ccccc2Cl)n1 (configuration not stated),Potency,[1],inactive
same,outcome,[2],inactive
Cc1ccccc1C(C(=O)NC1CCCC1)N(C(=O)Cn1cnc2ccccc21)c1cccc(F)c1 (configuration not stated),Potency,[1],inactive
same,outcome,[2],inactive
NC(=O)c1ccc(-c2nc(-c3ccc4c(c3)OCCO4)c(-c3ccccn3)[nH]2)cc1,Potency,[1],inactive
same,outcome,[2],inactive
Cc1cccc(-c2nn(C(=S)Nc3ccccc3)cc2-c2ccnc3ccccc23)n1,Potency,[1],2440 nM (active)
same,outcome,[2],inactive
COCCNCCCn1c(C(=O)CF)c(-c2ccc(C)cc2)c2c(N)ncnc21,Potency,[1],inactive
same,outcome,[2],inactive
CCCn1c(=O)c2[nH]c(C34CC5CC3C[C@@H](C5)C4)nc2n(CCC)c1=O,Potency,[1],inactive
same,outcome,[2],inactive
COc1ccc(-c2ccc3c(N4CCOC[C@H]4C)nc(N4CCOC[C@H]4C)nc3n2)cc1CO,Potency,[1],inactive
same,outcome,[2],inactive
Fc1ccc(Cl)cc1-c1nc(Nc2ccncc2)c2nccnc2n1,Potency,[1],inactive
same,outcome,[2],inactive
O=C(O)[C@@H](c1ccc(OCc2ccc3ccccc3n2)cc1)C1CCCC1,Potency,[1],inactive
same,outcome,[2],inactive
CC1(C)SCCN(S(=O)(=O)c2ccc(OCC#CCO)cc2)[C@@H]1C(=O)NO,Potency,[1],inactive
same,outcome,[2],inactive
CCCc1nn(C)c2c(=O)[nH]c(-c3cc(S(=O)(=O)N4CCN(C)CC4)ccc3OCC)nc12,Potency,[1],inactive
same,outcome,[2],inactive
COc1cc2c(cc1OC)CN(CCc1ccc(NC(=O)c3cccc4c(=O)c5cccc(OC)c5[nH]c34)cc1)CC2,Potency,[1],inactive
same,outcome,[2],inactive
CNC(=O)c1ccc(N2C(=S)N(c3ccc(C#N)c(C(F)(F)F)c3)C(=O)C2(C)C)cc1F,Potency,[1],inactive
same,outcome,[2],inactive
CC(c1cc2ccccc2s1)N(O)C(N)=O (configuration not stated),Potency,[1],inactive
same,outcome,[2],inactive
CCn1c(-c2nonc2N)nc2cnc(Oc3cccc(NC(=O)c4ccc(OCCN5CCOCC5)cc4)c3)cc21,Potency,[1],inactive
same,outcome,[2],inactive
Nc1ncnc2nc(-c3ccc(N4CCOCC4)nc3)cc(-c3cccc(Br)c3)c12,Potency,[1],3450 nM (active)
same,outcome,[2],inactive
Nc1nc2ccc(OC(F)(F)F)cc2s1,Potency,[1],inactive
same,outcome,[2],inactive
Cc1cc(Nc2nc(N[C@@H](C)c3ncc(F)cn3)ncc2Cl)n[nH]1,Potency,[1],772 nM (active)
same,outcome,[2],inactive
CC(C)(N)C(=O)N[C@H](COCc1ccccc1)C(=O)N1CCC2(CC1)CN(S(C)(=O)=O)c1ccccc12,Potency,[1],inactive
same,outcome,[2],inactive
O=C(Nc1cccnc1)N1CCC(Cc2cccc(Oc3ccc(C(F)(F)F)cn3)c2)CC1,Potency,[1],inactive
same,outcome,[2],inactive
O=c1[nH]c(-c2ccc(C(F)(F)F)cc2)nc2c1CSCC2,Potency,[1],inactive
same,outcome,[2],inactive
Cc1n[nH]c(C)c1Cc1sc2c(c1C(=O)N1C[C@H](O)CO1)c(=O)n(C)c(=O)n2CC(C)C,Potency,[1],inactive
same,outcome,[2],inactive
c1ccc(-c2nn3c(c2-c2ccnc4cc(OCCN5CCOCC5)ccc24)CCC3)nc1,Potency,[1],8670 nM (active)
same,outcome,[2],inactive
CCN(CCCO)CCCOc1ccc2c(Nc3cc(CC(=O)Nc4cccc(F)c4)[nH]n3)ncnc2c1,Potency,[1],387 nM (active)
same,outcome,[2],inactive
Cc1cc([C@@H](C)Nc2ccccc2C(=O)O)c2nc(N3CCOCC3)cc(=O)n2c1,Potency,[1],inactive
same,outcome,[2],inactive
O=C(C=Cc1ccc(/C=C/C(=O)Nc2ccc(C3=NCCN3)cc2)cc1)Nc1ccc(C2=NCCN2)cc1,Potency,[1],inactive
same,outcome,[2],inactive
CCOc1cc(C(=O)Nc2ccc(Cl)c(-c3nc4ccccc4[nH]3)c2)cc(OCC)c1OCC,Potency,[1],inactive
same,outcome,[2],inactive
COc1ccccc1[C@H](c1cccc2ccccc12)[C@@](C)(C#N)C(=O)N1CCC(c2cccc(C(F)(F)F)c2)CC1,Potency,[1],inactive
same,outcome,[2],inactive
Cc1c(CN2CCN(C(=O)C(C)C)CC2)sc2c(N3CCOCC3)nc(-c3cnc(N)nc3)nc12,Potency,[1],244 nM (active)
same,outcome,[2],inactive
Cc1cc(SCc2sc(-c3ccc(C(F)(F)F)cc3)nc2C)ccc1OCC(=O)O,Potency,[1],inactive
same,outcome,[2],inactive

# Source: PubChem BioAssay (NCATS)
